Experimental data taken from PubChem BioAssay (EPA / NIEHS).
“And” between values parts separate entries of the source, which are not always exact repeats. Identical values can stand only once. Records with an inconclusive call do not appear. The source made the active and inactive calls. How the source made its calls, unless noted: active means hit-call score of the fitted dose curve at least 0.9, where 1 is the maximum; inactive means score below 0.9.

Experiments:
[1] = ATG_NFI_CIS: Attagene CIS-FACTORIAL HepG2 Assay for human Nuclear Factor I (NFI) (AID 2282989); details: HepG2 cis-regulatory reporter, NFI response element transcription; actives raise or lower the signal
Procedure, shortened: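 HepG2 cells transiently transfected with cis-element-driven multiplexed reporter transcription units, dosed for 24 h. Reporter mRNA quantified by RT-PCR, fluorescent labelling, HpaI digestion and capillary electrophoresis; bidirectional fit versus DMSO baseline.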

[2] = molecular target: Myc proto-oncogene protein (Homo sapiens) (UniProt P01106); experiment: ATG_Myc_CIS: Attagene CIS-FACTORIAL HepG2 Assay for human Myelocytomatosis (Myc) Proto-Oncogene Transcription Factor (AID 2282990); details: HepG2, Attagene cis-reporter transcription factor activity; actives raise or lower the signal
Procedure, shortened: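 HepG2 cells transiently transfected with multiple cis-promoter-driven reporter transcription units, so endogenous TF activity is read. After 24 h compound exposure, reporter mRNA was quantified by RT-PCR, 6-FAM labelling, HpaI digestion and capillary electrophoresis; bidirectional fit versus DMSO.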

[3] = ATG_NF_kB_CIS: Attagene CIS-FACTORIAL HepG2 Assay for human Nuclear Factor Kappa B (NF-kB) (AID 2282991); details: HepG2 Attagene cis-factorial NF-kB reporter mRNA; actives raise or lower the signal
Procedure, shortened: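 Read-out: reporter transcript levels quantified by RT-PCR plus capillary electrophoresis of 6-FAM-labelled, HpaI-cut fragments. Transfected HepG2 cells, 24 h compound exposure, endogenous NF-kB-driven cis element; gain or loss scored versus DMSO.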

[4] = ATG_NRF2_ARE_CIS: Attagene CIS-FACTORIAL HepG2 Assay for human Nuclear Factor Erythroid 2 Related Factor 2 (NFR2) response to Antioxidant Response Elements (ARE) (AID 2282992); details: HepG2 Attagene ARE/NRF2 reporter, transcription factor activity; actives raise or lower the signal;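 on AC50: reporter mRNA level measured by RT-PCR and capillary electrophoresis fluorescence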
Procedure, shortened: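 Cis-factorial assay: transfected HepG2 reporter library, 24 h dosing, mRNA readout via RT-PCR/CE; DMSO-referenced bidirectional analysis.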

[5] = ATG_Oct_MLP_CIS: Attagene CIS-FACTORIAL HepG2 Assay for human Octamer-Binding Transcription Factor (Oct) (AID 2282993); details: HepG2 Attagene cis-factorial Oct reporter, mRNA; actives raise or lower the signal
Procedure, shortened: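 HepG2 cells transiently transfected with cis-promoter-driven multiplexed reporter transcription units, dosed for 24 h. Reporter mRNA quantified by RT-PCR, fluorescent labelling, HpaI digestion and capillary electrophoresis; bidirectional fits versus DMSO baseline.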

[6] = molecular target: Cellular tumor antigen p53 (Homo sapiens) (UniProt P04637); experiment: ATG_p53_CIS: Attagene CIS-FACTORIAL HepG2 Assay for human p53 Transcription Factor (AID 2282994); details: HepG2 p53 cis-element reporter, Attagene mRNA; actives raise or lower the signal
Procedure, shortened: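 Using HepG2 hepatoma cells carrying cis-acting multiplexed reporters, mRNA induction is detected after a 24 h exposure. Gain- and loss-of-signal responses are fitted relative to DMSO-treated cells.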

[7] = molecular target: Peroxisome proliferator-activated receptor gamma (Homo sapiens) (UniProt P37231); experiment: ATG_PPARg_TRANS: Attagene TRANS-FACTORIAL HepG2 Assay for human Peroxisome Proliferator-activated Receptor-gamma (PPARg) (AID 2283007; active means hit-call score of the fitted dose curve at least 0.9, where 1 is the maximum)
Procedure, shortened: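 Read-out: reporter mRNA induction, detected by fluorescence after RT-PCR and capillary electrophoresis. Transiently transfected human HepG2 liver cells carrying a chimeric NR-Gal4 construct were dosed for 24 h; activity was fitted upward relative to DMSO.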

[8] = molecular target: Nuclear receptor subfamily 1 group I member 2 (Homo sapiens) (UniProt O75469); experiment: ATG_PXR_TRANS: Attagene TRANS-FACTORIAL HepG2 Assay for human Pregnane X Receptor (PXR) (AID 2283008; active means hit-call score of the fitted dose curve at least 0.9, where 1 is the maximum)
Procedure, shortened: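 Fluorescence intensity of FAM-labelled, HpaI-digested reporter amplicons, separated by capillary electrophoresis, quantifies induction. HepG2 cells with PXR-Gal4 trans-reporter system were exposed 24 h; DMSO defines baseline.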

[9] = molecular target: human RAR-related Orphan Receptor beta (RORb), RORB (gene 6096) (UniProt Q92753); experiment: ATG_RORb_TRANS: Attagene TRANS-FACTORIAL HepG2 Assay for human RAR-related Orphan Receptor beta (RORb) (AID 2283010; active means hit-call score of the fitted dose curve at least 0.9, where 1 is the maximum)
Procedure, shortened: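 HepG2 cells were transiently transfected with multiplexed GAL4-UAS reporter units expressing chimeric nuclear receptor–GAL4 proteins, then dosed for 24 h. Reporter mRNA was quantified by RT-PCR with fluorescent labelling and capillary electrophoresis; gain of signal was fitted relative to DMSO.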

[10] = molecular target: human Peroxisome Proliferator-activated Receptor alpha (PPARa), PPARA (gene 5465) (UniProt Q07869); experiment: ATG_PPARa_TRANS: Attagene TRANS-FACTORIAL HepG2 Assay for human Peroxisome Proliferator-activated Receptor alpha (PPARa) (AID 2283001; active means hit-call score of the fitted dose curve at least 0.9, where 1 is the maximum;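 on AC50: potency for gain of reporter signal over DMSO so agonist or activator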)
Procedure, shortened: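 HepG2 cells transiently transfected with multiplexed GAL4-UAS reporter units and chimeric NR-Gal4 constructs were dosed for 24 h. Reporter mRNA was measured by RT-PCR with fluorescent labelling and capillary electrophoresis; gain of signal fitted against DMSO.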

[11] = molecular target: human Retinoic Acid Receptor beta (RARb), RARB (gene 5915) (UniProt P10826); experiment: ATG_RARb_TRANS: Attagene TRANS-FACTORIAL HepG2 Assay for human Retinoic Acid Receptor beta (AID 2283004; active means hit-call score of the fitted dose curve at least 0.9, where 1 is the maximum)
Procedure, shortened: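 Transient transfection of HepG2 with multiple reporter units → chemical dosing, 24 h → total RNA isolation → RT with oligo(dT) → reporter-specific PCR, 6-FAM primer extension, HpaI digest → capillary electrophoresis. Positive direction vs DMSO control.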

[12] = molecular target: Retinoic acid receptor alpha (Homo sapiens) (UniProt P10276); experiment: ATG_RARa_TRANS: Attagene TRANS-FACTORIAL HepG2 Assay for human Retinoic Acid Receptor alpha (RARa) (AID 2283005; active means hit-call score of the fitted dose curve at least 0.9, where 1 is the maximum)
Procedure, shortened: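 HepG2 cells transiently transfected with multiple reporter units expressing chimeric RARα-GAL4 fusion, with GAL4-UAS-driven reporters. After 24 h compound exposure, reporter mRNA induction quantified by RT-PCR and capillary electrophoresis with fluorescent labeling; gain-of-signal fitted relative to DMSO control.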

[13] = molecular target: human Retinoic Acid Receptor gamma (RARg), RARG (gene 5916) (UniProt P13631); experiment: ATG_RARg_TRANS: Attagene TRANS-FACTORIAL HepG2 Assay for human Retinoic Acid Receptor gamma (RARg) (AID 2283009; active means hit-call score of the fitted dose curve at least 0.9, where 1 is the maximum)
Procedure, shortened: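 HepG2 cells transiently transfected with multiplexed reporter units expressing chimeric RARg-GAL4 and GAL4-UAS-driven reporters; 24 h compound exposure. Reporter mRNA quantified by RT-PCR with fluorescent labelling and capillary electrophoresis; gain-of-signal fitted relative to DMSO baseline.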

[14] = molecular target: human Peroxisome Proliferator-activated Receptor delta (PPARd), PPARD (gene 5467) (UniProt Q03181); experiment: ATG_PPARd_TRANS: Attagene TRANS-FACTORIAL HepG2 Assay for human Peroxisome Proliferator-activated Receptor delta (PPARd) (AID 2283002; active means hit-call score of the fitted dose curve at least 0.9, where 1 is the maximum)
Procedure, shortened: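 HepG2 cells transiently transfected with multiplexed GAL4-UAS reporter units and exogenous chimeric NR-Gal4 proteins; 24 h compound exposure. Reporter mRNA measured by RT-PCR, 6-FAM labelling, HpaI digestion and capillary electrophoresis; gain of signal versus DMSO.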

[15] = BSK_3C_TissueFactor: BioMAP Diversity Plus: 3C Assay for Tissue Factor Biomarker Activity (AID 2282997); details: BioMAP 3C HUVEC, tissue factor biomarker readout; actives raise or lower the signal
Procedure, shortened: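 ELISA read-out of Tissue Factor levels on human umbilical vein endothelium collected 24 h after chemical dosing. Gain or loss of signal was fitted relative to DMSO.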

[16] = BSK_3C_uPAR: BioMAP Diversity Plus: 3C Assay for Urokinase-type plasminogen activator receptor (uPAR) Biomarker Activity (AID 2282998); details: BioMAP 3C HUVEC, uPAR biomarker ELISA; actives raise or lower the signal
Procedure, shortened: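 Human umbilical vein endothelial primary cells were exposed to test chemical for 24 h. Cell-surface uPAR was then quantified by ELISA, and responses were fitted bidirectionally against DMSO as negative control and baseline.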

[17] = BSK_3C_VCAM1: BioMAP Diversity Plus: 3C Assay for Vascular cell adhesion molecule 1 (VCAM1) Biomarker Activity (AID 2282999); details: BioMAP 3C HUVEC, VCAM1 ELISA, cytokine-stimulated; actives raise or lower the signal
Procedure, shortened: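 Human umbilical vein endothelial cells were dosed with compound for 24 h, after which cell-surface VCAM-1 was quantified by ELISA. Bidirectional curve fitting used DMSO as negative control and activity baseline.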

[18] = BSK_4H_Eotaxin3: BioMAP Diversity Plus: 4H Assay for Eotaxin 3 Biomarker Activity (AID 2283000); details: primary human endothelial cells (HUVEC); actives raise or lower the signal
Procedure, shortened: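 Chemicals were added to human umbilical vein endothelium cultures, and Eotaxin-3 was quantified by ELISA at 24 h. Values were derived by bidirectional fitting with DMSO serving as negative control and activity baseline.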

[19] = read-out: Intercellular Adhesion Molecule 1 (ICAM1), ICAM1 (gene 3383); experiment: BSK_3C_ICAM1: BioMAP Diversity Plus: 3C Assay for Intercellular Adhesion Molecule 1 (ICAM1) Biomarker Activity (AID 2283003); details: primary human endothelial cells (HUVEC); actives raise or lower the signal
Procedure, shortened: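 Primary human umbilical vein endothelial cells in the BioMAP 3C system were exposed to chemicals for 24 h, then ICAM-1 was quantified by ELISA. Activity was fitted bidirectionally against the DMSO negative control baseline.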

[20] = BSK_3C_Proliferation: Cell Proliferation Assessment in the BioMAP Diversity Plus: 3C Assay (AID 2283006); details: primary human endothelial cells (HUVEC);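 on AC50: potency may reflect either rise or fall in cell number versus DMSO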
Procedure, shortened: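 Human umbilical vein endothelial cells were grown sub-confluent and exposed to chemical for 48 h, then fixed with 10% TCA and stained with 0.1% sulforhodamine B; absorbance at 560 nm gave relative cell number, fitted bidirectionally against DMSO baseline.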

Measured: AC50

Retinoic acid receptor alpha (Homo sapiens), sequence (P10276 whole entry, looked up, the tested form may be a part): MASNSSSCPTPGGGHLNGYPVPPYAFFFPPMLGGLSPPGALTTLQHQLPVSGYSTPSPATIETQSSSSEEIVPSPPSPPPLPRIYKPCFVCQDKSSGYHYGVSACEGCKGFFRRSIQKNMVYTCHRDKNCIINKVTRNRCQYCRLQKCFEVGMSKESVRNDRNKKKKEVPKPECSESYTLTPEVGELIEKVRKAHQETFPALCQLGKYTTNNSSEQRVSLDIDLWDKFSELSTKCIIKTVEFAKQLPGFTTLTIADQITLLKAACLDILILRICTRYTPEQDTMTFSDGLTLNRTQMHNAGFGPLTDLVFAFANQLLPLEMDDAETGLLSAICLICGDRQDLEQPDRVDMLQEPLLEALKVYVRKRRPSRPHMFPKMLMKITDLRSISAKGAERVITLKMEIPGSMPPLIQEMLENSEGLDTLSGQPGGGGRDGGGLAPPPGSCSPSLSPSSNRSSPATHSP
Nuclear receptor subfamily 1 group I member 2 (Homo sapiens), sequence (O75469 whole entry, looked up, the tested form may be a part): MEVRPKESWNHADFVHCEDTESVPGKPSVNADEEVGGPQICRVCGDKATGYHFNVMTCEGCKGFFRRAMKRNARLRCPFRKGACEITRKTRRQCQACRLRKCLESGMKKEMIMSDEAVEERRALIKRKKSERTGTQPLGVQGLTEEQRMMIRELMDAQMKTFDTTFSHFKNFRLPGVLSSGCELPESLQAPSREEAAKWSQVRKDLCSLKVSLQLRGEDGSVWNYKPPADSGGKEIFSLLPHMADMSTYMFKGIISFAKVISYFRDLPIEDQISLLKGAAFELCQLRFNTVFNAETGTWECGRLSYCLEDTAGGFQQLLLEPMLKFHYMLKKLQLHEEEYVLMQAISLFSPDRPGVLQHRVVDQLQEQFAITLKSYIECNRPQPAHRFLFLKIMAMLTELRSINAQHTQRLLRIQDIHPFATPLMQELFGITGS
human Retinoic Acid Receptor beta (RARb), RARB (gene 5915), sequence (P10826 whole entry, looked up): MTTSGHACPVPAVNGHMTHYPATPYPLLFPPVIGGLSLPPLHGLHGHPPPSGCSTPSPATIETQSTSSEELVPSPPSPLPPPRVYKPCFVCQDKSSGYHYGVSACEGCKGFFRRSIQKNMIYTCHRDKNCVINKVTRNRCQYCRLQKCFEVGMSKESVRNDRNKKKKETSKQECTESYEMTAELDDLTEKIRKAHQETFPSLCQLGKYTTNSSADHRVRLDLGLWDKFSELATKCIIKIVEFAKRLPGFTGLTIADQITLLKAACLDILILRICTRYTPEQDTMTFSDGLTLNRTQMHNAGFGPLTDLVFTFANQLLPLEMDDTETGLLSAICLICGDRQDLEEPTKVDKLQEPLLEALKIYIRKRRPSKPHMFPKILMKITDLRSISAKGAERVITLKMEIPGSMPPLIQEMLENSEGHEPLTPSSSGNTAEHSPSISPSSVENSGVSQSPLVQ
human Retinoic Acid Receptor gamma (RARg), RARG (gene 5916), sequence (P13631 whole entry, looked up, the tested form may be a part): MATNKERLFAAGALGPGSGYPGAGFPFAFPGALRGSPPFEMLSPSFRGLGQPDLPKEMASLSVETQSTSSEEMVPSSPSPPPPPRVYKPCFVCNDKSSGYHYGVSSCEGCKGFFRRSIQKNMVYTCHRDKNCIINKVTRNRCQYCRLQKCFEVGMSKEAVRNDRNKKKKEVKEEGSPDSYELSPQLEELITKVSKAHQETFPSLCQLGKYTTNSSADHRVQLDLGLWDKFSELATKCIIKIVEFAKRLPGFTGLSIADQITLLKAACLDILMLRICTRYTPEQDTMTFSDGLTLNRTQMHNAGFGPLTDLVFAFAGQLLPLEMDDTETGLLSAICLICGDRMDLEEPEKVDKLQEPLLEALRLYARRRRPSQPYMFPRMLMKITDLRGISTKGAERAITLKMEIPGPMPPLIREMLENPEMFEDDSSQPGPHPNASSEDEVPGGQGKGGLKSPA
Cellular tumor antigen p53 (Homo sapiens), sequence (P04637 whole entry, looked up): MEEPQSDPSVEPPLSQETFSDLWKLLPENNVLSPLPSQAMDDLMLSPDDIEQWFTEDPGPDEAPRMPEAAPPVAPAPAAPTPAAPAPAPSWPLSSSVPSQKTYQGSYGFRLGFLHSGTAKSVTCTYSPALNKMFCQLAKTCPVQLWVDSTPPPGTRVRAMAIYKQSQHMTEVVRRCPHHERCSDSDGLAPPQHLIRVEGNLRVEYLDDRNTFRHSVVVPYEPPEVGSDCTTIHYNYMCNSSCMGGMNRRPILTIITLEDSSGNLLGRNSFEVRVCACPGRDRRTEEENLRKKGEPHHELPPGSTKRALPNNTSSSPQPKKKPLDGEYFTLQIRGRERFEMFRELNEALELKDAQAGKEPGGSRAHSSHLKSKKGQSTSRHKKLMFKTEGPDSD
Myc proto-oncogene protein (Homo sapiens), sequence (P01106 whole entry, looked up): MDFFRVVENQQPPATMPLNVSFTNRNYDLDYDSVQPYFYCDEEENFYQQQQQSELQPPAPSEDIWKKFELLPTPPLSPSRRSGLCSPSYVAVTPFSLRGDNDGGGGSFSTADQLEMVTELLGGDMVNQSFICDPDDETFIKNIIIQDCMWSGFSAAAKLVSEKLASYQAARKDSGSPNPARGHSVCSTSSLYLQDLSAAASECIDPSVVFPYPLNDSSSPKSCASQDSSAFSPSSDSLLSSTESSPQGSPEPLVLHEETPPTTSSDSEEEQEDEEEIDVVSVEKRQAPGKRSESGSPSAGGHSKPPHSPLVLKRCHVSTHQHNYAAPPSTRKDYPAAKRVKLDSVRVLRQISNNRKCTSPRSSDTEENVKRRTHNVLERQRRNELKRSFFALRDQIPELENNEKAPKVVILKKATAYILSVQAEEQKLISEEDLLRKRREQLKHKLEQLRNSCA
human RAR-related Orphan Receptor beta (RORb), RORB (gene 6096), sequence (Q92753 whole entry, looked up, the tested form may be a part): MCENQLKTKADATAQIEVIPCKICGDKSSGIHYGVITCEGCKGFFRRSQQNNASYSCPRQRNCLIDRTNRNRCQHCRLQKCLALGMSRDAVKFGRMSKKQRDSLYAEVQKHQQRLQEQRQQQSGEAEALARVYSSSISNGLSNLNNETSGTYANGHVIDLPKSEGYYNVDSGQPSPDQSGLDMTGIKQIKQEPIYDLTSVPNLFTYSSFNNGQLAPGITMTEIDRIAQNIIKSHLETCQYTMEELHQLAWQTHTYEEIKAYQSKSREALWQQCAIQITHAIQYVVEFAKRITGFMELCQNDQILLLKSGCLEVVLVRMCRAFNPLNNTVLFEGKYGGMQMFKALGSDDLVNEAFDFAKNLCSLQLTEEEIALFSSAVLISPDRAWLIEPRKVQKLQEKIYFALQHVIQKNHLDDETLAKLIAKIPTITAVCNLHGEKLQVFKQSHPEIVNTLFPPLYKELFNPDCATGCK
Peroxisome proliferator-activated receptor gamma (Homo sapiens), sequence (P37231 whole entry, looked up, the tested form may be a part): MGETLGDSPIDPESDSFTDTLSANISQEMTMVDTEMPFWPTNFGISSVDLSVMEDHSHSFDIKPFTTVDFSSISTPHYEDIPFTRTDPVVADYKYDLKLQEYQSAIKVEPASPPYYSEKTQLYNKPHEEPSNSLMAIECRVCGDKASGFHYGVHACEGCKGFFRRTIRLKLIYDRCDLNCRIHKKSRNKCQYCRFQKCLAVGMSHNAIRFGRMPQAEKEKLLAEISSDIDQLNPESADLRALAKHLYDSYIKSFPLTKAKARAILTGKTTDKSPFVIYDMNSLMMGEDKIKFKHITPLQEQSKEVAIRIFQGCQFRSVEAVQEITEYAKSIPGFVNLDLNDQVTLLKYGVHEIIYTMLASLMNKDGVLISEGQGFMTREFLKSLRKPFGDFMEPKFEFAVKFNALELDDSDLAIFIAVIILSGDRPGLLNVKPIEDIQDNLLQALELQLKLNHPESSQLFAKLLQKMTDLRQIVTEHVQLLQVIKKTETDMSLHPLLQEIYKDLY
human Peroxisome Proliferator-activated Receptor alpha (PPARa), PPARA (gene 5465), sequence (Q07869 whole entry, looked up, the tested form may be a part): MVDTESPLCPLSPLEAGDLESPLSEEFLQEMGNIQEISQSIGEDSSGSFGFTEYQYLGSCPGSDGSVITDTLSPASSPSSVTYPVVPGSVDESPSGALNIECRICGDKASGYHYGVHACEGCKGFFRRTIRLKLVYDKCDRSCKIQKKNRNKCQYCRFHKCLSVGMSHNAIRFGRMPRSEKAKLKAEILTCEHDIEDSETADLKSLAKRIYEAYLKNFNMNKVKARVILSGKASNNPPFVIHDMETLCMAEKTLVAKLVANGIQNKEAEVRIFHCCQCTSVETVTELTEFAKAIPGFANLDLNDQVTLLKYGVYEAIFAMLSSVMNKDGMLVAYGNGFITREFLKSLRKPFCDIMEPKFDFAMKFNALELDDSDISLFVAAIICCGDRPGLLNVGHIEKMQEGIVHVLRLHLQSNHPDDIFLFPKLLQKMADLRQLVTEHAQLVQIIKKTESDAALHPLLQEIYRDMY
human Peroxisome Proliferator-activated Receptor delta (PPARd), PPARD (gene 5467), sequence (Q03181 whole entry, looked up, the tested form may be a part): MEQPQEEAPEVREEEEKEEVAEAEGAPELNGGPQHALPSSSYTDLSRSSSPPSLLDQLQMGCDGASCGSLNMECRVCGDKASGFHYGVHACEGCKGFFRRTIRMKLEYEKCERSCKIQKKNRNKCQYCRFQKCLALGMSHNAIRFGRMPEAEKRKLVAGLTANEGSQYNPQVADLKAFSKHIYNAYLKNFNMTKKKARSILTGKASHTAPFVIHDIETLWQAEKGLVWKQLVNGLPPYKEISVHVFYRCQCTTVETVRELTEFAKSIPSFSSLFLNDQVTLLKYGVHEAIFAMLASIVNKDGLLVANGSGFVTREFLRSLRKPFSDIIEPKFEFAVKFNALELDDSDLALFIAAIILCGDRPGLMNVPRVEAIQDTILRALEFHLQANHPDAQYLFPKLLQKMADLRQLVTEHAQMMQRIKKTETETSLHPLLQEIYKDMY

CCOCCOCC
inactive: [1] | [2] | [3] | [4] | [5] | [6] | [7] | [8] | [9]

CC(O)COc1ccccc1 (centres undefined)
not listed: [4] | [14] | [15] | [16] | [17] | [18] | [19] | [20]
inactive: all other assays above

CCOC(=O)c1nc(C(Cl)(Cl)Cl)n(-c2ccc(Cl)cc2Cl)n1
inactive: [1] | [3] | [5]
active: [2] 24.5 µM | [4] 26.8 µM | [7] 40.4 µM | [8] 7.68 µM

CCCCCCCCC(C)=O
inactive: [1] | [2] | [3] | [4] | [5] | [6] | [14] | [8]

Clc1ccc2c(Cl)ccnc2c1
inactive: [1] | [2] | [5] | [6] | [14] | [11] | [12] | [13]
active: [4] 3.21 µM | [7] 16.9 µM | [8] 25.8 µM

Brc1cc(Br)c(Oc2c(Br)cc(Br)c(Br)c2Br)cc1Br
inactive: [1] | [2] | [4] | [5] | [6] | [10] | [14] | [11] | [7] | [8]

C[C@]12CC[C@@H]3c4ccc(O)cc4CC[C@H]3[C@@H]1C[C@@H](O)[C@@H]2O
not listed: [3] | [9] | [13]
inactive: all other assays above

C=Cc1ccc(O)c(OC)c1
active: [4] 6.89 µM | [7] 8.33 µM | [8] 70.3 µM
inactive: [1] | [2] | [5] | [6] | [14] | [11] | [12] | [13]

Oc1c(Cl)cc(Cl)cc1Sc1cc(Cl)cc(Cl)c1O
inactive: [1] | [2] | [6] | [14] | [13] | [9]
active: [4] 3 µM | [5] 3.57 µM | [15] 22.2 µM and 21 µM | [16] 3.97 µM and 7.82 µM | [17] 31.3 µM and 28.6 µM | [18] 22.2 µM and 18.5 µM | [10] 11.1 µM | [19] 33.5 µM and 34.8 µM | [20] 5.56 µM and 4.63 µM | [7] 2.69 µM | [8] 1.9 µM

FC(F)(F)C(F)(F)C(F)(F)Br
inactive: [1] | [2] | [3] | [5] | [6] | [12] | [8] | [13]

COCN(COC)c1nc(N(COC)COC)nc(N(COC)COC)n1
not listed: [3] | [7] | [9] | [11] | [12]
inactive: all other assays above

CNNCc1ccc(C(=O)NC(C)C)cc1
inactive: [1] | [2] | [4] | [5] | [6] | [10] | [14] | [8] | [9]
